High-throughput results from PubChem.
This is a sample that favours compounds with a hit; in the whole collection about 7.9% have one here.
HT1080-NT tox – kills 2HG-producing HT-1080-NT fibrosarcoma cells | HT-1080-NT fibrosarcoma viability, CellTiter-Glo ATP luminescence, 48 h | Potency, µM (doses to about 46.1 µM), inactives show top-dose activity, negative = less viability, usual class: cytotoxic | hit rate 1.6% among 360,000;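 also: NT is the 2HG producing partner of a matched IDH1 knockdown line; 0% = DMSO-treated cells and -100% = media-only wells without cells; nearly all actives have a fitted effect of over 55% in size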
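Read-out is CellTiter-Glo luminescence after 10 minutes at room temperature, following 48 hours' compound treatment of HT-1080-NT cells (750 cells/well, RPMI, 5% FBS, 37 degrees C).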
MCF10A rerep – inducers of DNA re-replication in MCF 10A breast cells; MCF 10A DNA re-replication, Hoechst nuclear intensity, 48 h; Potency, µM (top dose mostly 46.1 µM), without a hit: at the highest dose activity, positive = re-replication, usual class: activators; hit rate 2.9% among 350,000; also: % of control where 0% means no effect; nearly all actives have a fitted effect of over 50% in size
KB-V1 MDR tox – kills drug-selected multidrug resistant KB-V1 cells. KB-V1 MDR cells viability, CellTiter-Glo, 72 h. Potency, µM (highest dose often 46.1 µM), most hits filed as cytotoxic. hit rate 3.4% among 400,000. AID 1347076; also: % is scaled to controls: 0 for no effect and ±100 for the full control effect; nearly all actives have a fitted effect of over 60% in size
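In this primary screen, KB-V1 cells overexpressing P-gp are incubated with library compounds (lowest to highest concentration) for 72 h at 37 degrees C before a luminescent ATP viability read.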
KB-3-1 cytotox – kills parental KB-3-1 adenocarcinoma cells. hit rate 1.4% among 400,000. Potency, µM (highest dose often 46.1 µM), hits mostly cytotoxic. KB-3-1 viability, CellTiter-Glo ATP luminescence, 72 h. AID 1347075; also: % is scaled to controls: 0 for no effect and ±100 for the full control effect; nearly all actives have a fitted effect of over 60% in size
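Cytotoxicity in the drug-sensitive parental line KB-3-1 was scored as loss of CellTiter-Glo luminescence following 72 h incubation with compound. Values come from curve fitting of normalized concentration-response data.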
SW480 rereplic – DNA re-replication induction in SW480 cells; SW480 DNA re-replication, Hoechst DNA content imaging, 48 h; Potency, µM (top dose mostly 46.1 µM), inactives show top-dose re-replication activation, actives largely listed as activators; hit rate 1.8% among 340,000; AID 624297; also: % of control where 0% means no effect; nearly all actives have a fitted effect of over 55% in size
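250 cells/well; 23 nL cpd via pin tool; 48 hr, 37 C, 5% CO2; Hoechst 40 min; imager read of total nuclear intensity, ex 405/em 500-530 nm.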
HT1080 IDH1KD tx – kills HT-1080 cells with IDH1 knockdown; HT-1080 IDH1 knockdown viability, ATP luminescence, 48 h; Potency, µM (series often up to 46.1 µM), for the others: top-dose activity, negative = toxicity, actives largely listed as cytotoxic; hit rate 2% among 360,000;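 also: 0% = DMSO wells and -100% = cell-free medium wells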
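Viability of IDH1-knockdown HT-1080 fibrosarcoma cells was assessed by CellTiter-Glo after 48 h at 37 °C with titrated compound; concentration-effect curves were classified by fit quality and response size.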
Starred values were filed as active, the others as inactive; i = inactive; ? = inconclusive; . = no result shown; ! = not active in a repeat; [ ] = another dose, or the depositor's remark. Calls follow the shape of the dose curve; as a rule, active = well fitted curve in the direction sought with a large enough effect; inconclusive = small, poorly fitted or top-dose-only effect, or another doubt; inactive = no such curve, though single readings can be large; an effect the other way counts as inactive or inconclusive. Potency is read from the fitted curve at half-maximal effect.

SMILES	HT1080-NT tox	MCF10A rerep	KB-V1 MDR tox	KB-3-1 cytotox	SW480 rereplic	HT1080 IDH1KD tx
COc1ccc(C=C(c2nc3ccccc3s2)c2nc3ccccc3s2)cc1O	?	13µM*	?	i	?	?
CCCC1=C(C(=O)OCC)C(c2ccc(N(C)C)cc2)n2ncnc2N1 (stereo not given)	-14%	5%	18µM*	?	-4%	-23%
Cc1ccc(CN2CCCN(CC(=O)Nc3ccc(C)cc3C)S2(=O)=O)cc1	.	.	i	i	.	.
Cc1cc2c(sc3ccccc32)c(C)n1	10%	-4%	21µM*	?	-17%[9.22 µM]	6%
CCC1Nc2ncnc(N3CCOCC3)c2N(Cc2ccc(Br)cc2)C1=O (stereo not given)	-2%	-27%	i	i	-4%	-1%
O=[N+]([O-])c1cc(/C=N/Nc2nc3ccccc3[nH]2)c(O)cc1O	?	3.3µM*	i	i	?	7.3µM*
CC1=Nn2c(nc3sc4c(c3c2=O)CCCC4)SC1	-1%	2%	i	i	-1%	0%
COc1cc(NC(=O)c2cccs2)c(OC)cc1NC(=O)c1ccco1	4%	12%	?	i	-314%	-3%
O=C(N1CCN(S(=O)(=O)c2ccc(Cl)cc2)CC1)n1ccnc1	2%	?	i	i	-2%	8%
O=C(CCCOc1ccc(Cl)cc1Cl)Nc1cc(S(=O)(=O)N2CCOCC2)ccc1N1CCOCC1	-13%	12%	6.5µM*	i	5%	-3%
O=C(CSc1nnc2sc3ccccc3n12)N1CCN(c2ccccc2)CC1	9%	1%	8.2µM*	i	-3%	-15%
Cc1[nH]n(-c2ccccc2)c(=O)c1C(=O)c1ccc([N+](=O)[O-])cc1	-14%	16%	?	i	-28%	-11%
CCc1ccccc1NC(=O)Cn1nnc(C(=O)NCc2cccs2)c1N	5.8µM*	?	i	9.2µM*!	3.3µM*	4.1µM*
COCCCn1c(SCCc2ccccc2)nc2cc(OC)c(OC)cc2c1=N	?	7.3µM*	i	i	-14%	-23%
Cc1cccc(C2=NN(c3ccc(Br)cc3)[C@@H](C(=O)N3CCOC3=O)[C@@H]2c2ccc(Cl)cc2)c1	-11%	?	i	i	8.2µM*	-24%
CCCCc1oc2ccccc2c1C(=O)c1cc(I)c(OCCN(CC)CC)c(I)c1	?	9.2µM*!	i	i	23µM*!	?
CCCCOc1ncnc2c1[nH]c1ccccc12	-18%	21%	i	?	24%	15µM*
Cc1ccc(Cl)cc1N(Cc1ccc(C(=O)NCc2cccnc2)cc1)S(=O)(=O)c1ccccc1	20%	-4%	15µM*	i	-10%	14%
COC(=O)C(NC(=O)C(NC(=O)c1ccccc1)C(C)C)C(C)C (stereo not given)	5%	-2%	i	i	-7%	0%
CC(=O)Nc1ccc(C(=O)N2CCCCC2c2cc(C(=O)Nc3cccc4c3CCCC4)no2)cc1 (stereo not given)	16µM*	.	?	?	.	5.8µM*
O=C(Nc1ccc(N2CCN(Cc3ccccc3)CC2)cc1)c1ncn[nH]1	-15%	27%	i	i	-6%	-2%
Cc1cc(C)c2sc(N(CCCN(C)C)C(=O)c3ccc(S(=O)(=O)N(C)C4CCCCC4)cc3)nc2c1	1%	?	?	?	4%	-15%
COc1ccc(CNC(=O)CN(C)S(=O)(=O)c2ccc3c(c2)c(=O)n(C)c(=O)n3C)cc1	0%	1%	i	i	-12%	1%
Cc1ccc(-c2csc3ncnc(-n4nnc5ccccc54)c23)cc1	-6%	6%	?	?	-4%	-10%
COc1ccc(OC)c(C(=O)Cn2nnc(-c3ccc(N4CCOCC4)cc3)n2)c1	1%	?	i	21µM*	10%	7%
SMILES	HT1080-NT tox	MCF10A rerep	KB-V1 MDR tox	KB-3-1 cytotox	SW480 rereplic	HT1080 IDH1KD tx
CCOc1ccc(S(=O)(=O)NCc2ccc(C)cc2)c2cccnc12	5%	-2%	i	i	-3%	-1%
COc1ccc(-c2nc(SC(C)C(=O)c3c(N)n(C)c(=O)n(C)c3=O)n[nH]2)cc1 (stereo not given)	3%	-1%	i	i	-13%	0%
CNC(=O)c1[nH]cnc1C(=O)Nc1ccccn1	1%	-10%	i	i	-12%	-15%
COc1ccc(Nc2cnn(-c3nc4ccccc4s3)c(=O)c2Cl)cc1	?	?	21µM*	?	10%	?
Nc1c(Cl)ncnc1N/N=C/c1ccnc2ccccc12	7%	14%	?	i	17%	13%
O=C(CSc1nc2ccc(Cl)cc2[nH]1)c1ccc2c(c1)OCO2	1%	4%	i	i	-3%	8%
CCOc1ccccc1NC(=O)c1cc(C(=O)c2cc(OC)ccc2O)coc1=N	-3%	?	12µM*	i	-1%	1%
CNC(=O)c1cc(C(=O)c2ccccc2C(F)(F)F)c[nH]1	0%	?	i	i	-3%	0%
Cc1c(Cl)cccc1NC(=O)CNc1cccc(S(=O)(=O)N(C)C)c1	-3%	-9%	16µM*	i	1%	6%
COc1ccc(OC)c(NC(=O)CNC(c2ccccc2)c2ccccc2)c1	-4%	-5%	i	i	-10%	7%
CCc1ccc(NC(=O)Cn2nnc(C(=O)NCc3cccs3)c2N)cc1	-3%	-1%	i	i	-1%	-4%
COc1cc(C(=O)NC(=S)Nc2ccc([N+](=O)[O-])cc2C)cc(OC)c1OC	-26%	2%	2.1µM*	i	17%	-9%
CCOc1ccccc1NC(=O)c1sc2nc(-c3ccc(OC)cc3)ccc2c1N	.	.	?	i	.	.
Cc1ccc(C(OCC(O)CN2CCCCC2CO)c2ccccc2)cc1 (stereo not given)	2%	24%	i	i	28%	2%
CCSc1nnc([C@H](Cc2ccccc2)NC(=O)OC(C)(C)C)o1	3%	7%	16µM*	i	2%	-14%
COc1cc(Cn2c(=O)sc3ccccc32)ccc1OC(C)C	.	.	i	i	.	.
COc1cccc(Nc2nc(C(N)Cc3ccc(C(F)(F)F)cc3)cs2)n1 (stereo not given)	13µM*	.	i	i	.	23µM*
O=c1c2c3nc4ccccc4nc3n(/N=C/c3ccccn3)c2ncn1-c1ccccc1	5.8µM*	3.3µM*	?	i	23µM*	?
